Bioassay records from PubChem.
Only some compounds are listed: those with a hit (about 2.8% of all), similar ones and a draw of the others.
PAFAH1B2 inh – blocks human PAF acetylhydrolase 1b catalytic subunit 2. P68402. recombinant PAFAH1B2, FP-rhodamine activity probe, fluorescence polarization. inhibition, % at 3.39 µM. actives 1.2% (n = 340,000). AID 492953;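 active = inhibition above the mean of all tested compounds plus 3 SD, cut at about 24% in these data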;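 also: 0% = enzyme with DMSO and 100% = wells lacking PAFAH1B2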
HTRA1 inhibitor – inhibitors of human serine peptidase HTRA1. recombinant HTRA1, FP-rhodamine activity-based probe, fluorescence polarization. Q92743. inhibition, % at 5.96 µM. AID 504803. actives 0.5% (n = 340,000); in the data active = inhibition above about 36%;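 also: 0% = enzyme with DMSO and 100% = wells lacking enzyme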
Target sequence (Q92743 whole entry, looked up): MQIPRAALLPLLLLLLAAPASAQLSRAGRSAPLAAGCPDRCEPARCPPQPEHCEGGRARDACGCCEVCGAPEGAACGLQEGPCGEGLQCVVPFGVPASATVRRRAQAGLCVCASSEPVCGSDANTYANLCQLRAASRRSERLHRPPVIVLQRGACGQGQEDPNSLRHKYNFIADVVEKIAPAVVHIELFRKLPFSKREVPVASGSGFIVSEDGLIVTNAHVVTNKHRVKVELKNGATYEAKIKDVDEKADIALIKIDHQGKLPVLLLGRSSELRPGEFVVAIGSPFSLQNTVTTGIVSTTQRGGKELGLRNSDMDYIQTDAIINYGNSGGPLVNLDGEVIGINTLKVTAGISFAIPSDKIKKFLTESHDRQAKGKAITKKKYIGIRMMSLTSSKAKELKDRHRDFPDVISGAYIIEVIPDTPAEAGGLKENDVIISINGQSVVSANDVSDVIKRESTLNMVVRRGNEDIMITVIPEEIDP
DAGLB inhibitor – blocks human DAGLB lipase activity. actives 0.059% (n = 340,000). Q8NCG7. HEK293T DAGLB membrane lysate, EnzChek fluorogenic substrate. inhibition, % at 5.17 µM. AID 504411; in the data active = inhibition above about 34%;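 also: 0% = enzyme with vehicle and 100% = wells lacking enzyme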
PAFAH2 FP inh – inhibitors of human PAFAH2 | inhibition, % at 3.39 µM | Q99487 | recombinant PAFAH2, FP-rhodamine activity probe, fluorescence polarization | actives 0.99% (n = 340,000);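 active = inhibition above the mean over all tested compounds plus 3 SD, cut at about 30% in these data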;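 also: inhibitors block probe labeling of enzyme so polarization drops; 0% = enzyme with DMSO and 100% = wells lacking PAFAH2 protein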
PAFAH1B3 FP inh – inhibitors of human PAFAH1B3 | Q15102 | recombinant PAFAH1B3, FP-rhodamine probe, fluorescence polarization | inhibition, % at 3.39 µM | actives 0.28% (n = 340,000);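 active = inhibition above the screen-wide average of all tested compounds plus 3 SD, cut at about 25% in these data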;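 also: 0% = enzyme with DMSO only and 100% = wells lacking PAFAH1B3 protein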
Target sequence (Q15102 whole entry, looked up): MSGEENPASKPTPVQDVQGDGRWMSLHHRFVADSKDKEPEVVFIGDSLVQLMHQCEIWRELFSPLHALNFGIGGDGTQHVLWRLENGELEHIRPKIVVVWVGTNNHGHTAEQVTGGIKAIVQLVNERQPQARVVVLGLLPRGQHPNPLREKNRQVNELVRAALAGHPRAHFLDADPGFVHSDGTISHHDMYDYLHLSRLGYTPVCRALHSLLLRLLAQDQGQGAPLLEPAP
pPAFAH inh – inhibitors of human plasma PAF acetylhydrolase (pPAFAH) | AID 463082 | actives 1.5% (n = 330,000) | inhibition, % at 3.39 µM | recombinant pPAFAH, FP-rhodamine probe fluorescence polarization;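 active = inhibition above the mean inhibition across the screen plus 3 SD, cut at about 25% in these data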;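 also: inhibitors block binding of the rhodamine activity-based probe so polarization drops; 0% = enzyme with DMSO and 100% = wells lacking pPAFAH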
PAFAH1B3 confirm – confirmation of human PAFAH1B3 inhibitors; AID 493032; shares compounds with PAFAH1B3 FP inh; recombinant PAFAH1B3, FP-Rh activity-based probe, fluorescence polarization; inhibition, % at 3.39 µM; actives 30% (n = 390);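 active = average inhibition over triplicate runs above the hit cutoff set in the earlier primary screen, cut at about 25% in these data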;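 also: 0% = enzyme with DMSO and 100% = wells lacking PAFAH1B3 protein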
DAGLB confirm – DAGLB (human) inhibition, confirmation screen; actives 73% (n = 190); inhibition, % at 5.17 µM; AID 504445; HEK293T DAGLB membrane lysate, EnzChek fluorogenic substrate; shares compounds with DAGLB inhibitor;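 active = mean inhibition over triplicate wells above a set limit taken from the primary lipase screen, cut at about 34% in these data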;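 also: 0% = DAGLB with DMSO and 100% = wells lacking DAGLB enzyme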
* = called active by the depositor; x = no result given; ! = repeats disagree.

SMILES | PAFAH1B2 inh | HTRA1 inhibitor | DAGLB inhibitor | PAFAH2 FP inh | PAFAH1B3 FP inh | pPAFAH inh | PAFAH1B3 confirm | others
C(=NN=C1c2ccccc2-c2ccccc21)c1ccc2c(c1)OCO2 | -3.1 | -6.8 | -3.5 | -3.7 | 4.1 | x | x
CN(CC(=O)Nc1ccc(Cl)cc1)C1CCCCC1 | 8.5 | -0.6 | -2.5 | -3.8 | 5.5 | -1.2 | x
CC(=O)Nc1cccc(NC(=O)Cc2cccs2)c1 | -2.0 | -4.5 | -0.1 | 1.4 | 8.8 | 10.5 | x
CCOC(=O)/C(C#N)=C/C=C1\C=Cc2ccccc2N1CC | 12.3 | 11.3 | 36.8* | 22.0 | 13.5 | 11.3 | x | DAGLB confirm=46.0*
C=CCSc1nc2sc3c(c2c(=O)n1-c1ccc(C)cc1)CCN(C)C3 | 5.5 | -13.5 | 1.4 | 2.7 | 16.8 | x | x
Cc1nonc1C(=O)N/N=C/c1ccc([N+](=O)[O-])o1 | 4.2 | 4.9 | 1.9 | 2.3 | 0.3 | 7.9 | x
Cc1ccc2nc(SCC(=O)Nc3ccc(F)cc3)nc(=O)n2c1 | 2.9 | -1.1 | -2.0 | 4.3 | 4.6 | 4.9 | x
C=CCN(C)NC(=O)Nc1ccccc1 | 2.7 | -5.0 | 2.0 | -2.2 | 11.3 | 2.2 | x
CC(C)(C)c1ccc(S(=O)(=O)/N=C2\C=C(NS(=O)(=O)c3ccccc3)C(=O)c3ccccc32)cc1 | 41.5* | 13.5 | 39.4* | 19.8 | -9.1 | 23.9 | x | DAGLB confirm=63.7*
CCc1ccc(S(=O)(=O)Nc2cc(SCC(=O)O)c(O)c3ccccc23)cc1 | 18.1 | 29.7 | -4.7 | 21.8 | 27.8* | 9.2 | 10.2
CNc1ccc(N=Nc2cccc3ncccc23)cc1 | 2.2 | 21.4 | 34.4* | -4.0 | 4.8 | x | x | DAGLB confirm=56.1*
CC1CCCC(C)N1CCCNC(=O)Cn1c(=O)c2cccn2c2cccnc21 (stereo not given) | 4.5 | -5.5 | -2.8 | -1.8 | 5.1 | -3.2 | x
Cc1[nH]c2ccccc2c1CCNC(=O)c1ccc2c(c1[N+](=O)[O-])C(=O)c1ccccc1C2=O | 20.1 | 20.9 | 18.1 | 18.0 | 44.0* | 16.6 | 67.0*
O=C(NCc1ccc(Cl)cc1)Nc1ccc(F)cc1 | 7.2 | -9.4 | -2.4 | 6.4 | 1.6 | x | x
O=C(COC(=O)c1cc(-c2cccc3ccccc23)nc2ccccc12)NC1CCS(=O)(=O)C1 (stereo not given) | 21.3 | 30.5 | -1.1 | 25.3 | 28.6* | 15.5 | 13.7
CC(=O)N(C1=C(Cl)C(=O)c2ccccc2C1=O)C1CCCCC1 | 4.3 | 12.4 | -6.8 | 4.9 | 33.0* | 0.9 | 17.8
Cc1cc(NC(=O)COC(=O)CNC(=O)c2cccs2)c([N+](=O)[O-])cc1C | -4.3 | 1.1 | -1.9 | 10.5 | -3.3 | -0.6 | x
COc1cc(C(=O)c2nccc3cc(OC)c(OC)cc23)c([N+](=O)[O-])cc1OC | 2.0 | 2.1 | -3.1 | 1.8 | 40.5* | 1.7 | 7.9
CCC1CCCCN1Cc1ccc(N)cc1 (stereo not given) | 1.9 | 4.8 | -1.0 | -4.1 | 10.1 | 1.6 | x
O=C(NC1=C(NC2CCS(=O)(=O)C2)C(=O)c2ccccc2C1=O)c1ccccc1 (stereo not given) | 12.8 | 11.7 | 3.8 | 12.7 | 66.2* | 7.9 | 36.2*
CCn1nc(C)cc1-c1nnc(Sc2ncc([N+](=O)[O-])s2)n1C | 0.0 | 8.0 | 2.4 | 3.3 | 2.7 | -1.3 | x
CCc1ccc(Oc2cc(C)nc(N)n2)cc1 | 3.9 | 2.3 | 0.1 | -8.0 | -0.6 | 10.7 | x
CN(Cc1ccc(F)cc1)S(=O)(=O)c1ccc2[nH]c(=O)[nH]c2c1 | x | -2.5 | -1.7 | x | x | x | x
O=C(COc1ccc(F)cc1)N(Cc1ccco1)C1CCS(=O)(=O)C1 (stereo not given) | -3.4 | -2.5 | -0.9 | 7.2 | -0.8 | 3.2 | x
CCOC(=O)NC(=O)CSc1nnnn1-c1ccccc1 | 3.4 | 0.9 | -1.8 | 6.7 | 1.4 | -2.5 | x
SMILES | PAFAH1B2 inh | HTRA1 inhibitor | DAGLB inhibitor | PAFAH2 FP inh | PAFAH1B3 FP inh | pPAFAH inh | PAFAH1B3 confirm | others
CCc1cc[n+](C2=C([O-])c3ccccc3C(=O)/C2=N\S(=O)(=O)c2cccs2)cc1 | 2.2 | 27.0 | 5.8 | 23.1 | 40.6* | 19.4 | 30.9*
O=C(O)c1cccc(NN=C2c3ccccc3-c3ccccc32)c1 | 4.9 | -7.6 | 9.2 | 20.1 | 42.1* | x | 30.8*
C/C(=N/Nc1ccc(C(=O)O)cc1)c1ccc2c(c1)Nc1ccccc1S2 | 6.5 | 22.8 | 11.2 | 24.7 | 25.8* | x | 18.7
COC(=O)c1ccccc1NC1=C/C(=N\S(=O)(=O)c2cccs2)c2ccccc2C1=O | 19.4 | 21.1 | 41.6*! | 8.9 | 55.0* | 21.3 | 51.6* | DAGLB confirm=55.3*
Cc1[nH]c2ccccc2c1/C=N/Nc1nc(N2CCCCC2)nc(N2CCCCC2)n1 | 12.4 | 2.8 | -0.1 | -10.0 | 25.6* | 7.5 | 9.0
O=C(OCC(=O)N1CCCCCC1)c1cc(S(=O)(=O)N2CCOCC2)ccc1F | x | 10.3 | 0.6 | x | x | x | x
NC(=S)NN=C1c2ccccc2-c2c(F)c(F)c(F)c(F)c21 | -3.0 | 4.1 | 1.3 | 5.7 | 51.2* | x | 46.0*
Cc1ccc(-n2c(C)cc(C(=O)NS(=O)(=O)c3ccc(C)cc3)c2C)cc1 | 8.9 | -0.9 | 8.0 | 1.7 | 52.5* | 9.9 | 35.9*
CS/C(=N\S(=O)(=O)c1cccs1)NC(=O)CSc1nc2ccccc2s1 | 20.4 | 5.9 | 7.8 | 3.1 | 31.0*! | 8.2 | 20.2
CCN(C[C@H]1N[C@@](CC)(C(=O)OC)[C@H]2C(=O)N(Cc3ccccc3)C(=O)[C@@H]12)S(=O)(=O)c1ccc(F)cc1 | 5.7 | -4.5 | -2.8 | 4.1 | 7.8 | 5.2 | x
COc1ccc(CC(=O)OCC(=O)Nc2ccc(Cl)cn2)cc1 | 4.6 | 1.9 | -2.6 | 2.5 | -6.6 | 16.5 | x
COC(=O)Cc1c(O)ccn(Cc2ccc(OC)c(OC)c2)c1=O | 9.6 | -1.6 | 2.6 | -2.7 | 10.6 | -1.1 | x
O=C(CNC(=O)COc1ccccc1)NCc1cccnc1 | -0.5 | 0.6 | 2.8 | -3.5 | 7.5 | 8.2 | x
O=C(N1CCCCC1)C12CC3CC(C1)CC(C(=O)N1CCCCC1)(C3)C2 | 3.5 | 8.8 | -3.1 | 0.1 | 39.3* | 7.8 | 9.8
COc1cc(/C=C/C(=O)NC(C)C2CC3CCC2C3)cc(OC)c1OC (stereo not given) | 16.6 | -11.5 | 0.3 | 7.1 | 8.6 | 9.3 | x
CCOC(=O)c1c(NC(=O)c2ccco2)n(C2CCCCC2)c2nc3ccccc3nc12 | 19.7 | -0.1 | -7.5 | 15.9 | 58.8* | 6.5 | 19.6
O=[N+]([O-])c1ccc(O)c(-c2nn[nH]n2)c1 | 11.3 | 28.6 | 3.5 | -1.6 | 27.6* | 1.4 | 26.4*
Cc1cc(/C=C\c2ccc3cc(N(C)C)ccc3[n+]2C)c(C)n1-c1ccccc1 | -53.9 | -57.4 | 39.0* | -51.8 | -80.5 | 2.8 | x | DAGLB confirm=34.5*
